High-throughput results deposited in PubChem BioAssay by several laboratories.
An excerpt weighted towards active compounds, which were near 1.9% of everything screened.
EP2 antag: EP2 receptor (human) inhibition; C6 glioma cells expressing human EP2, cAMP TR-FRET; cells stimulated with saturating PGE2; P43116; 260,000 tested, 0.52% active; inhibition, % at 25 µM; AID 1422;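 active = percent inhibition above 40 after rounding to a whole number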;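 also: rat C6 glioma host cells with rolipram phosphodiesterase inhibitor present; the protocol text gives 20 µM as final concentration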
Target sequence (P43116 whole entry, looked up): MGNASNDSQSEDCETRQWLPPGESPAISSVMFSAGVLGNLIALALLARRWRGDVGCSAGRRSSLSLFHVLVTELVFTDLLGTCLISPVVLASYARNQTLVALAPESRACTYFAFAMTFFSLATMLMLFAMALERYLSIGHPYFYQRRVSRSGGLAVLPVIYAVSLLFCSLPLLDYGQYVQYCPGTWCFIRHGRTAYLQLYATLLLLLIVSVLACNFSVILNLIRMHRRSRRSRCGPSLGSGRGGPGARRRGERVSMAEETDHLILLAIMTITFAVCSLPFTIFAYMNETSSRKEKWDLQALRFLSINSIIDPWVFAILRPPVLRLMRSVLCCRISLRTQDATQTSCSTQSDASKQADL
Furin inhibitor: inhibitors of human furin. P09958. 220,000 tested, 0.061% active. purified furin, fluorogenic substrate cleavage. inhibition, % at 20 µM or 30 µM; in the data active = inhibition above about 25%
EP2 mod: modulates human prostaglandin E2 receptor EP2 signaling. induction, % at 25 µM. EP2-expressing cells, cAMP HTRF FRET, PGE2 co-stimulation. AID 940. 260,000 tested, 0.83% active;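 active = compounds whose cAMP rise, as percent of the full-agonist control response, exceeds 60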;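 also: rat C6 glioma line stably carrying human EP2 under a CMV promoter; the protocol text gives 20 µM as final concentration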
HMGR II inh: blocks class II HMG-CoA reductase of Enterococcus faecalis. inhibition, % at 10 µM. purified E. faecalis HMGR, NADPH absorbance 340 nm kinetic. 190,000 tested, 0.41% active. AID 1066;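 active = inhibition above a set limit, the median over all tested compounds plus 3 SD, cut at about 9.5% in these data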;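 also: enzyme runs in reverse so mevalonate oxidation gives rising NADPH absorbance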
m-calpain inh: blocks pig calpain II enzyme activity | inhibition, % at 16 µM | purified calpain II, fluorogenic peptide substrate, 30 min | 220,000 tested, 0.37% active;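 active = inhibition above about 50%, limit read from the data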
Numbers stand for hits; n = inactive; x = no result shown; ! = repeats disagree.

SMILES | EP2 antag | Furin inhibitor | EP2 mod | HMGR II inh | m-calpain inh
O=C(O)CSc1nc(-c2ccccc2)nc2ccc(F)cc12 | n | x | 88.9 | x | x
c1ccc(-c2cnc(-c3ccc(-c4ncc(-c5ccccc5)o4)cc3)o2)cc1 | 45 | x | n | x | x
O=c1c2ccccc2sn1-c1ccccc1 | 117.9 | n | n | n | n
CC(C)(C)c1ccc(CNc2ccc([N+](=O)[O-])cn2)cc1 | n | n | n | n | 79
COc1cccc(C2C=C(c3ccc(Br)s3)Nc3ncnn32)c1OC (stereo not drawn) | 112.4 | n | n | n | n
O=C(Nc1nc2c(Br)cc(Br)cc2c(=O)s1)c1ccco1 | n | n | 65 | x | n
Cc1cc(O)c(C(C)C)cc1CN1CCCCC1 | n | x | n | x | x
CCCC(c1nnnn1CCc1ccccc1)N(Cc1cc2cc(C)ccc2[nH]c1=O)C1CCCC1 (stereo not drawn) | n | x | n | x | x
COc1cc2c(c3oc(-c4ccccc4)cc(=O)c13)C=CC(C)(C)O2 | 50 | n | n | n | n
CCCCn1cc(NC(=O)[C@@H]2C[C@H](c3ccco3)NS(=O)(=O)N2C)cn1 | x | x | n | x | x
CC(C)Sc1nc2ncnc(N)c2[nH]1 | n | n | n | n | n
CC(C)[C@@]12CC[C@]3(CC[C@@H]4[C@](C)(CCC[C@@]4(C)C(=O)O)[C@@H]3C1)[C@@H](CN)C2 | n | x | n | x | x
COc1cc(OC)cc(-c2nnc(SC)o2)c1 | n | x | n | x | x
COC(=O)CSc1nnnn1-c1ccccc1 | n | n | n | n | n
COc1ccc2[nH]c(=O)c(CN(C(=S)NC(C)c3ccccc3)C3CCCC3)cc2c1 (stereo not drawn) | 44.8 | x | n | x | x
COc1ccc(CN(C(=O)c2ccco2)c2ccc(C)c(C)c2)cc1 | n | n | 65 | n | n
COc1ccccc1C(c1nnnn1C(C)(C)C)N1CCCc2ccccc21 (stereo not drawn) | n | n | 67! | n | n
Cc1ccc(CN2C(=O)C(C)(C)Oc3ccc(C(=O)NC4CC4)cc32)cc1 | n | x | n | x | x
O=C(NC1CC1)[C@@H]1C=CCN1S(=O)(=O)c1ccc(F)cc1 | x | x | n | x | x
Cc1cccc(OCC(=O)Nc2ccc3oc(-c4ccncc4)nc3c2)c1 | n | x | n | x | x
Fc1ccc(C(c2nnnn2C2CCCC2)N2CCN(c3nc4ccccc4s3)CC2)cc1 (stereo not drawn) | n | x | n | x | x
CCCCN(CCCC)c1nc(-c2ccncc2)nc2ccccc12 | n | n | 68 | x | n
CC(C)(C)C1CCC2(CC1)CCN(CCCN1CCOCC1)CC2 | 44 | x | n | x | x
CCN(CC)P(=O)(Nc1ccc(C)cc1Br)c1ccc(N(C)C)cc1NC(=O)c1ccco1 (stereo not drawn) | n | n | 65 | n | n
CCCC(=O)N(CCN(Cc1ccccc1)C(=O)CCC)Cc1ccccc1 | n | n | n | n | n
SMILES | EP2 antag | Furin inhibitor | EP2 mod | HMGR II inh | m-calpain inh
CC(=O)NCC1COc2ccccc2O1 (stereo not drawn) | 54! | n | n | x | n
Cc1ccc(-c2nc3cc(N)ccc3o2)cc1 | x | n | n | n | n
CCOC(=O)c1c(NC(=O)CSc2nnc(C)s2)sc2c1CCC(CC)C2 (stereo not drawn) | n | n | n | 14.0 | n
O=C(CCN1CCCCCC1)c1ccccc1 | 52.3 | n | n | n | n
Cc1ccc2[nH]c(=O)c(CN(Cc3cccs3)Cc3nnnn3C3CCCC3)cc2c1 | n | x | 75 | x | x
CCC(CN1CCOCC1)NC(=O)Cc1c(C)[nH]c2ccc(C)cc12 (stereo not drawn) | n | x | n | x | x
CC1CCc2cc(F)ccc2N1S(=O)(=O)c1ccc(S(=O)(=O)NC2CC2)cc1 (stereo not drawn) | n | x | n | x | x
COc1ccc(CCNC(=O)Cn2nc(-c3ccc(C)o3)cc(N)c2=O)cc1OC | n | x | n | x | x
COc1ccc(OCc2nc(-c3cccc(C)c3)no2)cc1 | n | x | n | x | x
COCC(C)n1c(C)cc(C(=O)CSc2nc3ccccc3c(=O)[nH]2)c1C (stereo not drawn) | n | n | 62.0 | n | n
CCC(=O)OCN1C(=O)C=CC1=O | 82.1 | x | n | x | x
CCn1cc(C(O)CN2CCC3(CC2)CC(O)c2cc(C)ccc2O3)c2ccccc21 (stereo not drawn) | n | x | n | x | x
CC(C)OC(=O)CSc1nc(C(C)C)nc2ccccc12 | n | n | n | n | n
COc1ccc(NC(C)c2cc(Cl)ccc2O)cc1 (stereo not drawn) | n | n | n | n | 50
Cc1cc2nc(SCC(=O)O)nc(C)c2cc1C | n | n | n | n | n
Cn1c(=O)n(Cc2ccco2)c(=N)c2c3c(sc21)CCC3 | n | n | n | n | n
CCS(=O)(=O)NCC(c1cccnc1)N1CCN(c2ccc(OC)cc2)CC1 (stereo not drawn) | n | n | n | n | 62.6
Cc1cccnc1NC(=S)Nc1ncccc1C | n | n | n | x | n
COc1cc(C(=O)N2CCc3[nH]nc(-c4ccccc4)c3C2)cc(OC)c1OC | x | x | n | x | x
Nc1nnc(CC(=O)N2CCOCC2)s1 | n | x | n | x | x
O=C(OC(C(=O)NC1CCCC1)c1ccccc1)c1cccs1 (stereo not drawn) | n | x | n | x | x
Cc1nc(SC2CC(=O)N(c3ccccc3)C2=O)n[nH]1 (stereo not drawn) | n | n | n | 12.7 | n
Cc1cccc(NC(=O)c2cc(NC(=O)C3CCCCC3C(=O)O)ccc2N2CCCCC2)c1 (stereo not drawn) | n | n | n | n | n
O=c1c2ccccc2nc(/C=C/c2cccnc2)n1Cc1ccccc1 | n | n | n | n | n
O=C(c1cc(-c2ccccc2)on1)N1CCCCC1 | n | x | n | x | x
SMILES | EP2 antag | Furin inhibitor | EP2 mod | HMGR II inh | m-calpain inh
O=C(CN1CCc2ccccc2C1)Nc1ccc(C(F)(F)F)cc1 | n | x | n | x | x
CCOc1cc(C2/C(=C(/O)c3ccc(OC)cc3C)C(=O)C(=O)N2Cc2cccnc2)ccc1O (stereo not drawn) | n | x | n | x | x
CN(CC(=O)Nc1c(Cl)cccc1Cl)C(=O)CCCN1C(=O)c2ccccc2C1=O | n | n | n | n | n
COC(=O)CSc1nc2c(c(-c3ccc(O)cc3)c1C#N)CCCC2 | n | n | 61.8 | n | n
COc1ccc2[nH]c(=O)c(CN(Cc3cccs3)S(=O)(=O)c3ccc(C(C)=O)cc3)cc2c1 | 66 | x | n | x | x
Cc1ccnc(Nc2nc3ccccc3o2)n1 | n | n | n | n | 133
Cc1ccc(NC(=O)c2cc(N3C(=O)CCC3=O)ccc2N2CCOCC2)cc1 | n | n | n | n | n
Cc1cc(C)c(S(=O)(=O)c2ccccc2)c(OC(=O)c2c(F)cccc2F)n1 | n | n | n | 14 | n
COc1ccccc1NC(=O)c1cc(S(=O)(=O)N2CCOCC2)ccc1Cl | n | 29.0 | n | n | n
Cn1c(N)c(C(=O)COC(=O)CCCc2nc3ccccc3s2)c(=O)n(C)c1=O | n | n | n | n | 51
CC(C)(C)c1cc(CSC(=S)NC2CCS(=O)(=O)C2)c(Br)c(C(C)(C)C)c1 (stereo not drawn) | n | n | n | n | n
Cc1ccc(OCC(=O)Nc2nc3ccc(F)cc3s2)cc1 | n | x | n | x | x
